High-throughput results from PubChem BioAssay.
ALDH1A1 inh: inhibitors of human aldehyde dehydrogenase 1A1; 220,000 compounds, 7.3% hits; Potency, µM (highest dose often 75.3 µM), most hits filed as inhibitors; Purified ALDH1A1, NADH fluorescence, propionaldehyde substrate; P00352; AID 1030; active = well fitted inhibition curve with a large enough effect, not every such curve was filed as active; inconclusive = small, poorly fitted or top-dose-only effect, or another doubt; inactive = no such curve, though single readings can be large or run the other way
CBFb RUNX1 block: inhibitors of human CBF-beta and RUNX1 interaction; Potency, µM (series often up to 59.8 µM), hits mostly inhibitors; 230,000 tested, under 10 active; AID 1477; Q01196+Q13951; AlphaScreen CBFb-His/RUNX1-biotin binding, biochemical
Target sequence (Q01196 whole entry, looked up): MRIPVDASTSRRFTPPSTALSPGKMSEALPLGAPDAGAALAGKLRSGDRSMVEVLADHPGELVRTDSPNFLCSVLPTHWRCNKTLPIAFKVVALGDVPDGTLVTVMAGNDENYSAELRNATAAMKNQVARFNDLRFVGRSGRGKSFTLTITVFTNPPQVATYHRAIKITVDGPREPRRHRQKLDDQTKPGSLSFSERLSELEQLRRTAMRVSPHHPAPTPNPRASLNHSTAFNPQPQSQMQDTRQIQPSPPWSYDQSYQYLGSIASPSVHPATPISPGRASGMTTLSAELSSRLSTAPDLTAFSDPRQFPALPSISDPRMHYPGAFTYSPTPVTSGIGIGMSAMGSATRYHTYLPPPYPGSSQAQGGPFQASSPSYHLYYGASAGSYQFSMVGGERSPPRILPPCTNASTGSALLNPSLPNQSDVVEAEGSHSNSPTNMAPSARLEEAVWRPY
Target sequence (Q13951 whole entry, looked up): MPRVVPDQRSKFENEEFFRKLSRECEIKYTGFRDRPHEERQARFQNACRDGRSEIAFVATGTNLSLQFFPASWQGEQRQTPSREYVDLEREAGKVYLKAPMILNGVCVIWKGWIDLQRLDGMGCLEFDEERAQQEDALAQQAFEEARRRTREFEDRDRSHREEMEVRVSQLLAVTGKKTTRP
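CBF-beta (His) and RUNX1 (biotin), 30 nM each; 20 min preassociation; + compound, 15 min; + beads 50 ng each (Ni, streptavidin), 90 min; RT; AlphaScreen read.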
PNC assembly inh: inhibitors of perinucleolar compartment assembly. PC3M PTB-GFP, PNC prevalence imaging, 16 h; active compounds read low. activity change (PNC), negative = inhibition, % at 10 µM. 140,000 compounds, 3.1% hits;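 active = readout at or below -70, meaning at least 70% loss of cells showing the perinucleolar compartment, a nuclear body marking cancer cells; inconclusive = readout between -30 and a set limit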
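PC3M cells stably expressing PTB-GFP, 750–1000 cells/well, treated 16 h at 37 °C with compound (23 nl of library stock), in duplicate. After paraformaldehyde fixation and Hoechst stain, imaged at 20x; PNC prevalence scored by image analysis.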
HTT cytoprotect: protects HTT-Q103 PC12 cells, measured by ATP | AID 1471 | PC12 HTT-Q103 induced, cytoprotection, ATP luminescence, 40 h | 230,000 compounds, 0.14% hits | Potency, µM (top dose mostly 56.4 µM), actives largely listed as activators; note: nearly all actives have a fitted effect of over 45% in size
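Huntington model: PC12 line, ecdysone-inducible HTTQ103 exon1–GFP, tebufenozide 100 nM. Test articles in a dose series. Endpoint luminescence from cellular ATP.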
HttQ103 aggreg: reduces HttQ103-GFP aggregates in PC12 cells | PC12 HttQ103-GFP aggregates, Acumen cytometry, 40 h | Potency, µM (series often up to 46.1 µM), hits mostly inhibitors | 220,000 compounds, 1.1% hits; note: nearly all actives have a fitted effect of over 60% in size
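Steps: seed 1500 PC12 HTTQ103-GFP cells/well; add tebufenozide, 100 nM final; add compound titration; add ATPLite reagent; quantify GFP aggregates by laser scanning cytometry.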
HPGD block: inhibitors of human 15-hydroxyprostaglandin dehydrogenase (HPGD) | P15428 | 150,000 compounds, 4.3% hits | Potency, µM, actives largely listed as inhibitors | purified HPGD, NADH fluorescence kinetic, PGE2 substrate; active = well fitted inhibition curve with a large enough effect, not every such curve was filed as active; inconclusive = small, poorly fitted or top-dose-only effect, or another doubt; inactive = no such curve, though single readings can be large or run the other way
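NADH formation kinetics: reaction with 30 uM PGE2 and 1 mM NAD+ (final), 20 nM enzyme, Tris-HCl pH 8 with Tween 20, after 15 min compound preincubation at room temperature. Fluorescence change, last versus first of five reads.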
Of the large screens only hits and unclear results are named; the others gave an inactive call. This is a sample that favours compounds with a hit; in the whole collection about 11% have one here. Unless noted, calls come from the whole dose curve; as a rule, active = well fitted curve in the direction sought with a large enough effect; inconclusive = small, poorly fitted or top-dose-only effect, or another doubt; inactive = no such curve, though single readings can be large; an effect the other way counts as inactive or inconclusive.

Cc1c(Cl)cccc1NC(=S)NC(=O)CCN1C(=O)c2ccccc2C1=O	ALDH1A1 inh inconclusive
COc1ccc(NC(=O)/C(=C\c2cc(OC)c(OC)cc2[N+](=O)[O-])NC(=O)c2ccccc2)cc1	HPGD block 32µM
CC(C)(C)c1ccc(C(=O)N2CCC(=O)N(C(COCc3ccccc3)Cc3ccccc3)CC2)cc1 (centres undefined)	ALDH1A1 inh inconclusive, PNC assembly inh -115 (no result: HTT cytoprotect)
O=C(c1csnn1)N1CCC2(CCCN(Cc3cc(C(F)(F)F)cc(C(F)(F)F)c3)C2)CC1	none (no result: CBFb RUNX1 block, PNC assembly inh, HttQ103 aggreg)
CCOc1cc([N+](=O)[O-])cc(/C=C2/NC(=O)N(Cc3ccccc3F)C2=O)c1O	ALDH1A1 inh 2.2µM (no result: PNC assembly inh, HPGD block)
O=C1CC(c2ccccc2)CC(=O)C1Sc1ccc(Cl)cc1 (centres undefined)	ALDH1A1 inh inconclusive, HPGD block inconclusive (no result: HTT cytoprotect)
COC(=O)NC(/C(C(=O)OC)=C(\C)NCc1ccccc1)c1ccc(F)cc1 (centres undefined)	none (no result: PNC assembly inh, HttQ103 aggreg, HPGD block)
CCCC(=O)OCCNc1cc(Sc2nccn2C)c2nonc2c1[N+](=O)[O-]	ALDH1A1 inh inconclusive, HttQ103 aggreg 11.2µM, HPGD block 28.2µM
CCN(CC)c1ccc2c(c1)CCCN2	ALDH1A1 inh 25µM, CBFb RUNX1 block inconclusive, HttQ103 aggreg inconclusive
COc1ccc(-n2c(=O)cnc3cnc(N4CCOCC4)nc32)cc1	none (no result: CBFb RUNX1 block, PNC assembly inh, HttQ103 aggreg, HPGD block)
CCOC(=O)C1CCCN(C(=O)c2cn(CC(C)C)c(=O)c3cc(OC)c(OC)cc23)C1 (centres undefined)	ALDH1A1 inh inconclusive, PNC assembly inh -100
Cc1ccc2cc(CN(C(=O)c3cccs3)c3ccccc3)c(=O)[nH]c2c1	none (no result: ALDH1A1 inh, PNC assembly inh, HPGD block)
COc1ccc(OCCC(=O)OCC(=O)NCc2ccccc2)cc1	none
O=c1[nH]c2ccc(Cl)cc2c(=O)n1Cc1ccco1	ALDH1A1 inh inconclusive
Cc1cc(N(C)C)c(C#N)c(NCc2ccccc2)n1	HttQ103 aggreg inconclusive
O=C(NCc1nc2ccccc2[nH]1)c1ccco1	PNC assembly inh -98
O=C1c2cccc(OCC(=O)N3N=C(c4cccs4)CC3c3ccc(F)cc3)c2CCN1Cc1cccnc1 (centres undefined)	ALDH1A1 inh inconclusive, CBFb RUNX1 block inconclusive, HPGD block inconclusive
O=[N+]([O-])c1ccccc1/C=N/n1c(C2CCCCC2)n[nH]c1=S	ALDH1A1 inh 7.08µM, HPGD block 15.8µM
COCCCN1C(=O)c2ccc(C(=O)Nc3cccc(OC)c3)cc2C1=O	ALDH1A1 inh 1.6µM
CC1=C(C(=O)Nc2cccnc2)C(c2ccc(C(C)C)cc2)n2ncnc2N1 (centres undefined)	ALDH1A1 inh inconclusive
CCCN(c1ccc(OCC)cc1)c1ncnc2nc[nH]c12	HttQ103 aggreg 11µM
